Measured values reported in the supplement of paper PMC10849652.
About 7,900 targets were measured; listed, in parts, are those with a hit and a random draw of the rest. About 0.6% of all pairs of compound and target were hits. Unmarked numbers belong to inactive results.

Tests used:
Test in all cases: log2 fold change, soluble protein after heating vs DMSO (PISA); higher = thermal stabilisation; K562 cells, 10 uM, 30 min; active = over 0.2 and 3.5 SD of the protein, either way, in both replicates (recomputed)
[1] = compound: C#Cc1cccc(Nc2ncnc3cc(OCCOC)c(OCCOC)cc23)c1 [erlotinib]
How it was run: (§1)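 K562 cells at 2×10^6 cells/mL were given 10 μM compound for 30 min. Aliquots then went through 3 min of heating across 48°C-58°C, were pooled, and were extracted in PBS with 0.5% NP-40 at 4°C, and the supernatant after 21,000xg for 90 min was quantified by TMTpro 16plex LC-MS/MS with channel sums equalised. Thermal stability relative to control samples, from duplicates, is given as log2 fold change.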

[2] = compound: C/C(=N\NC(=O)C1=CC(=CC=C1)S(=O)(=O)N2CCOCC2)/C3=C(C=CC(=C3)Cl)O
How it was run: as §1

[3] = compound: C1=CC(=C(C=C1Cl)C2=NC3=NC=CN=C3C(=N2)NC4=CC=NC=C4)F
How it was run: as §1

[4] = compound: C1=CC(=CC=C1C2=NC3=C(N2)C=C(C=C3)C(=O)N)OC4=CC=C(C=C4)Cl
How it was run: as §1

[5] = compound: C1=CC2=C(C=CC(=C2)/C=C\3/C(=O)NC(=NCC4=CC=CS4)S3)N=C1
How it was run: as §1

[6] = compound: C1=CC2=NC=CN=C2C=C1/C=C/3\C(=O)NC(=O)S3
How it was run: as §1

[7] = compound: C1=CC=C(C=C1)C2=NC(=C(N2)C3=CC=NC=C3)C4=CC(=C(C=C4)Cl)O
How it was run: as §1

[8] = compound: C1=CC=C2C(=C1)C3=NNC4=CC=CC(=C43)C2=O
How it was run: as §1

[9] = compound: C1CCN(C1)C(=O)NC2=CC=CC(=C2)NC3=NC=C(C(=N3)NCCC4=CN=CN4)Br
How it was run: as §1

[10] = compound: C1CN(CCC1(CC2=CC=C(C=C2)Cl)N)C3=NC=NC4=C3C=CN4
How it was run: as §1

UniProt Q9H4G4, sequence (Q9H4G4 whole entry, looked up): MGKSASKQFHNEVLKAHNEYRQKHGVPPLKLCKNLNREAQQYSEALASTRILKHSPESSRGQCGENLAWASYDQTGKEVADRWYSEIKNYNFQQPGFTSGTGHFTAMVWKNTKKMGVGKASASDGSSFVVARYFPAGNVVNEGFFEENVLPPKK
UniProt P08236, sequence (P08236 whole entry, looked up): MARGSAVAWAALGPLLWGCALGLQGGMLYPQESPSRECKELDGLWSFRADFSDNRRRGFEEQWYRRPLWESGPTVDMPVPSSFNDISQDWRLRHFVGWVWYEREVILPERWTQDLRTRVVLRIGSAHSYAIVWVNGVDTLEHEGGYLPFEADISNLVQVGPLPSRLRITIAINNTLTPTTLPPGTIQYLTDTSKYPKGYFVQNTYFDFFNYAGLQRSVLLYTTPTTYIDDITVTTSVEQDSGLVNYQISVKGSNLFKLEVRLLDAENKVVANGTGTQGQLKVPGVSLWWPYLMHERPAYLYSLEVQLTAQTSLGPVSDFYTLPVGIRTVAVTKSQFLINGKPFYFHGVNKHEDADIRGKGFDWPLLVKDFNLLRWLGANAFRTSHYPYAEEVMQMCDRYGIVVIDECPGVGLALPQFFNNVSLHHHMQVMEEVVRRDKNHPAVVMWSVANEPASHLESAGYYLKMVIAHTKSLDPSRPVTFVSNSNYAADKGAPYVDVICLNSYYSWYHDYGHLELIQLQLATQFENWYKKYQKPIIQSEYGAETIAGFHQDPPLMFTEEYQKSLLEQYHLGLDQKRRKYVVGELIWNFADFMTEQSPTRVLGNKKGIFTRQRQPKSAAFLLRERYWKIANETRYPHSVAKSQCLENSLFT
UniProt Q13907, sequence (Q13907 whole entry, looked up): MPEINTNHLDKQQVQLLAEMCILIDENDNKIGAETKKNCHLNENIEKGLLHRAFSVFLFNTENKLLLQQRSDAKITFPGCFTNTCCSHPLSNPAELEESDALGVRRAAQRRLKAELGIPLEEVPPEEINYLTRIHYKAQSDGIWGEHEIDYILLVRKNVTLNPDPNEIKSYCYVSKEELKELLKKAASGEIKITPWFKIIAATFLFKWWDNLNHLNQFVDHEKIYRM
UniProt Q9P2D3, sequence (Q9P2D3 whole entry, looked up): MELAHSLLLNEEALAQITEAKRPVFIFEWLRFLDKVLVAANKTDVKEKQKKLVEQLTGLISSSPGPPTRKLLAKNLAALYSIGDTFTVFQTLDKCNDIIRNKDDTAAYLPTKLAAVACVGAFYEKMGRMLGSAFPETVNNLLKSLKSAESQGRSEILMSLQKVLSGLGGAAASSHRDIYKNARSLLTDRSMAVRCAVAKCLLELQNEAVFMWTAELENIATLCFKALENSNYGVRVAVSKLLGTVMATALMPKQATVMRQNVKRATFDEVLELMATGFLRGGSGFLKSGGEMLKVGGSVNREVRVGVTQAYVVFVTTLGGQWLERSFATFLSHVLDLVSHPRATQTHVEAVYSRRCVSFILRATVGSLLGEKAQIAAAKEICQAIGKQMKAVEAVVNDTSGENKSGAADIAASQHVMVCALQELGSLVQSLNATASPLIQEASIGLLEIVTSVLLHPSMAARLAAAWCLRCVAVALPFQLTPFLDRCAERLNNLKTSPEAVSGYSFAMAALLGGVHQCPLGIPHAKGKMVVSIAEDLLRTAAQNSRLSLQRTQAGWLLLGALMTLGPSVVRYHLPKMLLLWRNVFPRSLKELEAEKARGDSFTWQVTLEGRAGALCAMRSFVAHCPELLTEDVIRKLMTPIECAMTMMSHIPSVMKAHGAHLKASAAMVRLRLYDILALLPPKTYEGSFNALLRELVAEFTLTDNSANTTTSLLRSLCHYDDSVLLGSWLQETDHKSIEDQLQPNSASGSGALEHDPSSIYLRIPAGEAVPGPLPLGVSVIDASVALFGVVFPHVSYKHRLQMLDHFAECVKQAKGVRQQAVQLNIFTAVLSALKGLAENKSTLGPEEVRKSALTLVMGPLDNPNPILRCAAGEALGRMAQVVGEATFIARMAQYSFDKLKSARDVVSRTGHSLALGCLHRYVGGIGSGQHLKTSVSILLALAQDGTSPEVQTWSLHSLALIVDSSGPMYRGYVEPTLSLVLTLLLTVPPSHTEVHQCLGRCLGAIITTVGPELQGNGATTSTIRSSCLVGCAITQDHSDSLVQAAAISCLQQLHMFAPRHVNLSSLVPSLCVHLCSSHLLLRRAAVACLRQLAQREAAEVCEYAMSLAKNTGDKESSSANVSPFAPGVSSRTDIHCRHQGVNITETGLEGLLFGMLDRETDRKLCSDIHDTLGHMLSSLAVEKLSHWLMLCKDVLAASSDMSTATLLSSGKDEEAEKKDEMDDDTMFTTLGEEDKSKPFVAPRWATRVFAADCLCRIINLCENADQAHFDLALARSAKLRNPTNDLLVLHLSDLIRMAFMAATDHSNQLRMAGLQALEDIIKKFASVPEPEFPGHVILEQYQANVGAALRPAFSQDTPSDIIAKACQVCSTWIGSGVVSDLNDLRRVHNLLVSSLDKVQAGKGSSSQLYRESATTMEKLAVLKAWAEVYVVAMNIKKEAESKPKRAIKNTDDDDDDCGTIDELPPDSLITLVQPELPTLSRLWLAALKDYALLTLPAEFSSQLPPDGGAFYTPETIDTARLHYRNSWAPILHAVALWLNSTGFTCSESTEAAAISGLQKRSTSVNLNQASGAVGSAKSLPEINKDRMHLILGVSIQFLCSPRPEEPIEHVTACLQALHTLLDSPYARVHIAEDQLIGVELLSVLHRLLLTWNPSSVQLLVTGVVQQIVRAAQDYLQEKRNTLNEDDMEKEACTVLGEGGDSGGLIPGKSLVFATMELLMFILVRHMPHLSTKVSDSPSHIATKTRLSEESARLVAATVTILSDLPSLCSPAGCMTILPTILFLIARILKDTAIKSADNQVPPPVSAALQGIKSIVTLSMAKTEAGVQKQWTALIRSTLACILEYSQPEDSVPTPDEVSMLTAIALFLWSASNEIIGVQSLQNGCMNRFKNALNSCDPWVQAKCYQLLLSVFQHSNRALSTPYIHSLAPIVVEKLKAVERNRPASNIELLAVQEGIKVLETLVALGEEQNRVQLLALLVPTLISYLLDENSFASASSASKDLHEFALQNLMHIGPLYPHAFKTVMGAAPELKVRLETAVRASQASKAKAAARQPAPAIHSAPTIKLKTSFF
UniProt P11142, sequence (P11142 whole entry, looked up): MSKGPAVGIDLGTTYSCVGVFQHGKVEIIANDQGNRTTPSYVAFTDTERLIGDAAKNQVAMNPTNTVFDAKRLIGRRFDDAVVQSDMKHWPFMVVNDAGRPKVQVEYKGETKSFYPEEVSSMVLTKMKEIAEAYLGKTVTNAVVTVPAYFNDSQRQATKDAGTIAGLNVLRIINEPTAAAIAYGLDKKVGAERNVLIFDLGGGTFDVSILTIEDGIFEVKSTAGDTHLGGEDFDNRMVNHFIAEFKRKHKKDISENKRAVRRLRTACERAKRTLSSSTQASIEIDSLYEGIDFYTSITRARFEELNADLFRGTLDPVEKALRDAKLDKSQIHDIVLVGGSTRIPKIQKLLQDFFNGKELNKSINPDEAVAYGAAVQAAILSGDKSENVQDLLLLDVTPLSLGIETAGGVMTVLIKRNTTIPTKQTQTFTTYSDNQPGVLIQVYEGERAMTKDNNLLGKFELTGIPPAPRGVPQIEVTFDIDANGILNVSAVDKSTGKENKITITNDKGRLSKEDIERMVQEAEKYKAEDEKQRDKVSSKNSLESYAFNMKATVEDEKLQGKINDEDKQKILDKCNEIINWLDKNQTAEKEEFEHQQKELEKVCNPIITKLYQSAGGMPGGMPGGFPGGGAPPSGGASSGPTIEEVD
UniProt Q8N9F7, sequence (Q8N9F7 whole entry, looked up): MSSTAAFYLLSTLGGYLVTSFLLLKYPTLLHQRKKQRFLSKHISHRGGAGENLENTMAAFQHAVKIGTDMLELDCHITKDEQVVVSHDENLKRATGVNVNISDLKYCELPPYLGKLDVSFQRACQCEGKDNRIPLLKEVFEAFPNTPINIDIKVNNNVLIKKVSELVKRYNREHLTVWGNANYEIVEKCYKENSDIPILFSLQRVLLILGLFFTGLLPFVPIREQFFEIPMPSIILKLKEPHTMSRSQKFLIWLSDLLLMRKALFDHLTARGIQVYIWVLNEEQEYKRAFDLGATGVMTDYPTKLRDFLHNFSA
UniProt Q9BYC5, sequence (Q9BYC5 whole entry, looked up): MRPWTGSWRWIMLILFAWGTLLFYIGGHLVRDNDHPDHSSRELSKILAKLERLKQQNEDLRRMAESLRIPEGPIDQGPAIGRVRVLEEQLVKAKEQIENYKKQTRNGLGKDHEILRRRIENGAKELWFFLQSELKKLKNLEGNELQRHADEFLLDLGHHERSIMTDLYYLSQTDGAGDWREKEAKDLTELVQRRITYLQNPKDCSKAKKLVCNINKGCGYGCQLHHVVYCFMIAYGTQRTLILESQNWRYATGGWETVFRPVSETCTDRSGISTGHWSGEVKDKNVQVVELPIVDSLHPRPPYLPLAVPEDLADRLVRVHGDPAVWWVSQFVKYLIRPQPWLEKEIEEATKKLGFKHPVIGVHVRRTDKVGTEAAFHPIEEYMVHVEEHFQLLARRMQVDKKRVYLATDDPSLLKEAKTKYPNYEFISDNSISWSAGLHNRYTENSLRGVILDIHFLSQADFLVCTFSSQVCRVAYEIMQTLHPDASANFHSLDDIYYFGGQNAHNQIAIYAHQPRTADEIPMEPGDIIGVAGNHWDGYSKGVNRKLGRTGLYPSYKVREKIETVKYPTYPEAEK
UniProt Q9Y3D6, sequence (Q9Y3D6 whole entry, looked up): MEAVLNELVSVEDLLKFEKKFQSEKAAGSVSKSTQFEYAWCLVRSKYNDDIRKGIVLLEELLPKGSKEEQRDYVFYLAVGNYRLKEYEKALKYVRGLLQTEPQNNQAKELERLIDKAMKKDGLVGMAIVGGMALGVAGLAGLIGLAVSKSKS
UniProt P23434, sequence (P23434 whole entry, looked up): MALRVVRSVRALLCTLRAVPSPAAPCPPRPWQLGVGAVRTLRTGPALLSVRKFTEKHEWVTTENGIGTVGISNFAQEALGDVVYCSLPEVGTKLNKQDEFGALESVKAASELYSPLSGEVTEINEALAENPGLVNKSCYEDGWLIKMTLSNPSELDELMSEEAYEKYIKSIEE

| Target | log2 fold change [1] | log2 fold change [2] | log2 fold change [3] | log2 fold change [4] | log2 fold change [5] | log2 fold change [6] | log2 fold change [7] | log2 fold change [8] | log2 fold change [9] | log2 fold change [10] |
| --- | --- | --- | --- | --- | --- | --- | --- | --- | --- | --- |
| H2AZ1 (UniProt P0C0S5) | -0.025 | -0.13 | -0.554 | -0.014 | -0.087 | 0.169 | -0.189 | 0.036 | 0.07 | 0.037 |
| IDI1 isoform 2 (UniProt Q13907) | 0.004 | -0.313 (active) | 0.03 | -0.012 | -0.033 | -0.004 | -0.038 | 0.034 | -0.02 | 0.002 |
| GUSB (UniProt P08236) | 0.09 | -0.099 | -0.063 | 0.165 | -0.095 | 0.032 | 0.009 | 0.052 | 0.033 | -0.002 |
| HSPA8 (UniProt P11142) | -0.016 | -0.031 | 0.01 | -0.014 | 0 | 0 | -0.003 | -0.088 | 0.009 | 0.017 |
| IFT80 isoform 3 (UniProt Q9P2H3) | 0.04 | 0.071 | -0.04 | 0.013 | 0.042 | -0.011 | -0.066 | -0.229 | -0.013 | 0.042 |
| HADHB (UniProt P55084) | -0.057 | 0.112 | 0.035 | -0.184 | 0.063 | 0.024 | 0.04 | 0.259 | -0.206 | 0.158 |
| HDAC6 (UniProt Q9UBN7) | 0.43 (active) | 0.033 | -0.007 | -0.007 | 0.041 | -0.164 | 0.033 | 0.07 | -0.043 | 0.115 |
| GLYR1 (UniProt Q49A26) | -0.053 | -0.211 | -0.289 | 0.05 | -0.352 | 0.1 | -0.021 | -0.034 | 0.119 | -0.03 |
| H1FX (UniProt Q92522) | -0.285 | -0.189 | -0.379 | 0.016 | -0.12 | -0.012 | 0.033 | 0 | 0.076 | -0.101 |
| HNRNPC isoform 2 (UniProt P07910) | 0.093 | -0.349 | -0.682 | 0.204 | 0.025 | 0.188 | -0.172 | -0.164 | 0.087 | -0.385 |
| GLS isoform 3 (UniProt O94925) | 0.09 | 0.156 | -0.041 | -0.094 | 0.027 | 0.004 | 0 | -0.082 | -0.11 | -0.12 |
| GPKOW (UniProt Q92917) | 0.099 | 0.116 | 0.016 | 0.016 | 0.057 | 0.013 | -0.016 | 0.029 | -0.011 | 0.001 |
| GLA (UniProt P06280) | 0.016 | 0.019 | -0.018 | -0.021 | -0.018 | -0.017 | -0.034 | -0.032 | 0.026 | 0.045 |
| HSPA8 (UniProt E9PK54) | -0.008 | 0 | -0.346 | 0.032 | 0 | 0.034 | -0.211 | -0.095 | -0.056 | -0.158 |
| GCSH (UniProt P23434) | -0.072 | -0.023 | 0.253 | 0.061 | -0.036 | 0.067 | -0.038 | -0.007 | -0.017 | -0.025 |
| FIS1 (UniProt Q9Y3D6) | 0.013 | 0.066 | 0.015 | 0.01 | -0.034 | 0.024 | -0.025 | 0.02 | -0.06 | 0.09 |
| GSTO1 (UniProt P78417) | -0.009 | 0.007 | 0.065 | -0.001 | 0.006 | 0.278 (active) | 0.095 | 0.031 | -0.005 | 0.008 |
| FUBP3 (UniProt Q96I24) | -0.059 | 0.007 | 0.084 | 0.019 | -0.014 | 0.069 | -0.017 | 0.002 | 0.009 | 0.036 |
| FLNA (UniProt P21333) | 0.022 | 0.072 | -0.002 | -0.032 | -0.022 | 0.005 | 0.013 | -0.017 | -0.018 | -0.133 |
| HEATR5B (UniProt Q9P2D3) | -0.009 | 0.059 | -0.128 | 0.025 | -0.067 | 0.004 | 0.007 | 0.05 | -0.026 | 0.043 |
| GLIPR2 (UniProt Q9H4G4) | 0.039 | 0.054 | -0.035 | 0.15 | 0.023 | -0.019 | -0.062 | -0.028 | 0.045 | -0.058 |
| GDPD1 (UniProt Q8N9F7) | 0.077 | 0.024 | -0.061 | -0.018 | -0.015 | 0.01 | 0.048 | -0.018 | -0.037 | 0.024 |
| GTF2A1 (UniProt P52655) | -0.011 | -0.052 | 0.001 | -0.011 | -0.094 | 0.034 | -0.021 | -0.029 | -0.024 | 0.036 |
| HNRNPF (UniProt P52597) | 0.02 | 0.126 | -0.036 | -0.034 | -0.098 | 0.017 | 0.079 | 0.003 | -0.044 | -0.044 |
| FEN1 (UniProt P39748) | 0.126 | 0.098 | 0.091 | 0.026 | 0.172 | 0.003 | 0.118 | 0.026 | 0.007 | -0.068 |
| FOXK1 (UniProt P85037) | 0.113 | 0 | 0.054 | -0.307 | 0.425 | 0.355 | -0.075 | 0.61 | 0.394 | 0.352 |
| HMOX2 (UniProt P30519) | 0.065 | 0.057 | 0.039 | -0.038 | 0.024 | -0.023 | 0.03 | 0.032 | -0.04 | 0.016 |
| GGT7 (UniProt Q9UJ14) | 0.012 | -0.006 | 0.084 | -0.027 | -0.001 | -0.004 | -0.018 | -0.01 | -0.035 | 0.062 |
| FUT8 (UniProt Q9BYC5) | -0.036 | 0.019 | -0.07 | -0.12 | -0.145 | -0.055 | -0.004 | -0.038 | 0.045 | -0.038 |
| IGF2BP2 (UniProt Q9Y6M1) | -0.013 | -0.083 | -0.255 | -0.015 | 0.158 | 0.014 | 0.007 | 0.075 | 0.057 | 0.075 |
